Molecules are shown by their SMILES. Among all 320,000 compounds or so, about 820 (0.26%) were called active.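 How the source made its calls: active means activation above the mean activation of all tested compounds plus 3 SD, per screening run (cut at about 20% in these data); inactive means the rest.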 What follows is part of a selection rich in actives, with near analogues and random picks from the rest.

Vasopressin V1a receptor (Homo sapiens), sequence (P37288 whole entry, looked up): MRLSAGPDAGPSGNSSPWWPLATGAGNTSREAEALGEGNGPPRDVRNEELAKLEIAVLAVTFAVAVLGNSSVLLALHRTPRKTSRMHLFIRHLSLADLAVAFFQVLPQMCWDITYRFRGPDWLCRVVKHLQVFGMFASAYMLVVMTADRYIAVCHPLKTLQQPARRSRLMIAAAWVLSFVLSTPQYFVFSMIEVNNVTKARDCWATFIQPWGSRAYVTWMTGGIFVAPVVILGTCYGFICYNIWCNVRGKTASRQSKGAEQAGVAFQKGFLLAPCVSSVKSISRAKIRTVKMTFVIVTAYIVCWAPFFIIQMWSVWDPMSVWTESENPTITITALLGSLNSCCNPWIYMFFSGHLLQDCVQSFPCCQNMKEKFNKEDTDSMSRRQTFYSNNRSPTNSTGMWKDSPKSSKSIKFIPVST

The test addresses Vasopressin V1a receptor (Homo sapiens) (UniProt P37288). Put plainly: V1R activation via calcium rise – fluorescence, CHO-V1R cells, counter-screen for OXTR agonist project, primary screen (AID 2797).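 Further: signal is peak over basal fluorescence ratio across a 100 second FLIPR read.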 The following applies: Fluo-8 calcium fluorescence, agonist mode, at 3 µM, hits give high values, 0% DMSO, 100% 3 nM vasopressin.
With `C=CCN(C(=O)Nc1ccc2oc(C)nc2c1)c1ccccc1`, the activation was 0.19% (inactive). Next, `Cc1c(Br)cc(C(=O)N2CCCCCC2)c(C)c1C`: -1.61% (inactive); `COc1ccc(C2C(C#N)=C(N)N(c3ncn[nH]3)C3=C2C(=O)CCC3)cc1` (stereo unspecified): 1.11% (inactive).

`N#CC1(NC(=O)COC(=O)CCN=C2NS(=O)(=O)c3ccccc32)CCCCC1`: the activation was 0.74% (inactive). Turning to `Cn1c2ccccc2c(=O)c2c(=O)n(Cc3ccco3)c(COc3ccccc3)nc21`, the activation is 2.23% (inactive). The same measure for `Cc1cc(OCc2ccc(C(=O)Nc3ccc(C(=O)O)cc3)o2)ccc1Cl`: 2.11% (inactive); for `Cc1noc(C)c1NC(=O)Nc1cccc2c1O[C@H](CN(C)C(=O)Nc1ccccc1)[C@@H](C)CN([C@H](C)CO)C2=O`: 0.98% (inactive). The same measure for `COc1ccccc1NC(=O)Nc1nc(CC(=O)Nc2ccccc2F)cs1`: -0.76% (inactive); for `COc1ccc(C(=O)NNC(=S)NC(=O)c2ccccc2)cc1`: 60% (active).

For `Cc1ccc(C(=O)NCCNC(=O)c2cnccn2)cc1`, the activation is 0.28% (inactive). The same measure for `COCC1CCN(C(=O)CCc2nnc(C3(c4ccc(Cl)cc4)CCC3)o2)C1` (stereo unspecified): -0.39% (inactive); for `Cc1ccc(C(=O)Nc2sc(Cc3ccc4c(c3)OCO4)c(C)c2C(N)=O)cc1`: -0.01% (inactive); for `O=C(c1ccccc1)c1ccc(OCC(O)CN2CCCC2)cc1` (stereo unspecified): 22.4% (active). For the compound `COc1ccc(C(=O)Nc2cc(C)ccc2NC(=O)COc2ccccc2)cc1`, the activation was 0.75% (inactive). Next, `Cc1ccccc1NC(=S)NC(=O)Cc1ccc(Cl)cc1`: 26.2% (active); `Cc1ccc(S(=O)(=O)NCCC(=O)NNC(=O)C2COc3ccccc3O2)cc1` (stereo unspecified): -0.1% (inactive); `CC(C)(C)c1ccc(/C=C/C(=O)Nc2ncccn2)cc1`: -0.18% (inactive). The same measure for `CC(C)c1cc(NCc2ccccn2)n2c(nc3ccccc32)c1C#N`: -0.18% (inactive); for `Cc1cccc(C(=O)OC(C)CN2CCCC2)c1` (stereo unspecified): -0.62% (inactive); for `CCCN(CCC)CCCNC(=O)CNC(=O)c1nn(-c2ccc(OC)cc2)c(=O)c2ccccc12`: 2.99% (inactive). As to `O=C(CSc1ncnc2sccc12)N1CCN(C(=O)c2cccs2)CC1`, the activation is 1.53% (inactive). With `COc1ccc(CCC(=O)c2ccc(OC)cc2)cc1`, the activation was -0.9% (inactive).

Take `COc1cc(OC)cc(C(=O)N[C@H](C(=O)OCC(=O)NC(C)c2ccccc2)C(C)C)c1` (stereo partly specified): the activation was 68.5% (active). Next, `O=C(/C=C/c1ccc2c(c1)OCCO2)c1ccc(O)cc1`: 1.07% (inactive); `O=C(O)C1CCCN1C1=NS(=O)(=O)c2ccccc21` (stereo unspecified): -0.02% (inactive). The same measure for `COc1ccc([C@H]2CC(=O)C=C(c3ccc(OC(F)(F)F)cc3)C2)cc1OC`: 1.96% (inactive); for `O=C(NC(=S)Nc1ccccc1N1CCCCC1)c1ccc(F)cc1`: -0.81% (inactive).

In the case of `Cc1ccc(C(=O)NCC(=O)OCc2nnc(-c3ccccc3)o2)cc1`, the activation was 1.89% (inactive).

Regarding `O=C(/C=C(O)/C=C/c1ccc(O)cc1)/C=C/c1ccc(O)cc1`, the activation was 76.2% (active). Regarding `Cc1cccc(-c2nc3ccccc3c(=O)n2NC(=O)Cc2ccc(Cl)cc2)c1`, the activation was 4.01% (inactive). Regarding `Fc1ccc(NC(=S)N2CCc3[nH]c4ccccc4c3C2)cc1`, the activation is 4.06% (inactive).

As to `Cc1cc(C)c(/C=C2\C(=O)Nc3ccccc32)[nH]1`, the activation is 23.6% (active). Consider `CCn1c(C(C)C)n[nH]c1=S`, for which the activation was 0.69% (inactive). Turning to `CCOc1ccc(Cn2nnc(C(=O)NCc3ccccc3)c2N)cc1`, the activation is 27.1% (active).

Regarding `Cc1ccc(S(=O)(=O)NC2CCCCCC2)cc1C(N)=O`, the activation is 3.64% (inactive). Regarding `O=C(CN1CCN(c2cccc(Cl)c2)CC1)Nc1ccc(S(=O)(=O)N2CCOCC2)cc1`, the activation is 26.1% (active). The same measure for `O=C(NCc1cccnc1)c1cc(S(=O)(=O)N2CCOCC2)c(Cl)cc1Cl`: 1.17% (inactive); for `CC/C(=N\NC(=O)c1ccccc1Cl)c1ccc(Br)s1`: 0.56% (inactive). Next, `CCc1ccc(NC(=O)Cn2nnc(C(=O)NCc3ccc(OC)cc3)c2N)cc1`: 0.71% (inactive); `N#CCN(C(=O)COC(=O)C1CC2CCCC(C1)C2=O)c1ccccc1` (stereo unspecified): -0.11% (inactive); `CCNC(=O)CC1C(=O)N(c2ccc(OC)cc2)C(=S)N1CCc1ccncc1` (stereo unspecified): -0.58% (inactive). Take `CC1CCc2[nH]c3ccc(C(=O)N(C)CC(=O)Nc4cccc(F)c4)cc3c2C1` (stereo unspecified): the activation was 0.41% (inactive). As for `CCOC(=O)N/N=C1\CC(C)S(=O)(=O)c2ccc(Cl)cc21` (stereo unspecified), the activation is -1.51% (inactive).

On to `COc1cc(/C=C2/SC(=S)N(Cc3ccccc3)C2=O)cc(OC)c1O`, for which the activation was 15.3% (inactive). The same measure for `O=C(OCCN=C1NS(=O)(=O)c2ccccc21)c1cccc([N+](=O)[O-])c1`: 3.94% (inactive). The same measure for `COc1ccc(CCNC(=O)CSc2nc(-c3ccc(OC)c(OC)c3)ccc2C#N)cc1`: -0.68% (inactive); for `S=c1nccc(-c2cc(Cl)sc2Cl)[nH]1`: 0.23% (inactive); for `COc1cc(OC)c(-n2c(C)cc(C=O)c2C)cc1Cl`: -0.41% (inactive).

On to `CC(=O)Nc1ccccc1Sc1ccc2c3c(cccc13)C(=O)N(c1ccc(C)cc1)C2=O`, for which the activation was 0.04% (inactive). The same measure for `CC(c1ccco1)N(C(=O)Nc1ccccc1)C1CCCCC1` (stereo unspecified): -0.6% (inactive); for `O=c1c2cc(Br)ccc2nc(-c2cccc(Cl)c2)n1O`: 39% (active). Next, `O=C(COc1ccc(Cl)cc1)NC(=S)Nc1ccccc1N1CCOCC1`: 3.48% (inactive); `COc1ccc(C2CC(c3cccs3)Nc3nnnn32)cc1` (stereo unspecified): 1.36% (inactive); `CC1CN(C(=O)c2ccccc2NS(=O)(=O)c2cccc([N+](=O)[O-])c2)CC(C)O1` (stereo unspecified): 1.41% (inactive). The same measure for `CC(C)c1nc(SCC(=O)Nc2cccc(C(=O)O)c2)c2c3c(sc2n1)CCCC3`: 6.28% (inactive); for `Nc1c(C(=O)c2cccs2)sc2nsc(SCCN3CCCCC3)c12`: 34.8% (active). Take `Cc1ccc(NC(=O)CSc2nn3c(=O)c(C)nnc3s2)cc1Cl`: the activation is 0.31% (inactive).

Take `Cc1cccc(NC(=S)NCCc2ccc(Cl)cc2)c1C`: the activation is 0.32% (inactive).

On to `COC(=O)c1sc(-c2ccc(C(C)(C)C)cc2)cc1NC(=O)/C=C/C(=O)O`, for which the activation was 28.5% (active).

On to `CC(C)CC1(C)NC(=O)N(CC(=O)Nc2ccc3c(c2)OCCO3)C1=O` (stereo unspecified), for which the activation was 1.53% (inactive). The same measure for `COc1ccc(Cc2nnc(SCC(=O)N(c3ccccc3)C(C)C)n(N)c2=O)cc1`: -1.17% (inactive); for `COc1ccc(C(=O)NC(=S)NNC(=O)CCc2ccccc2)cc1`: 37.5% (active); for `O=C(O)c1ccc2c3c(cccc13)C(=O)N(OS(=O)(=O)c1ccccc1)C2=O`: 0.24% (inactive). Turning to `Cn1nccc1NC(=O)CC(CC(=O)O)c1ccccc1` (stereo unspecified), the activation was -0.62% (inactive). Turning to `Cc1cc(C)cc(OCC(=O)NC(C)c2ccccc2)c1` (stereo unspecified), the activation was -1.15% (inactive). The same measure for `CCN1CCN(c2sc(S(C)(=O)=O)nc2S(=O)(=O)c2ccc(Cl)cc2)CC1`: 0.09% (inactive); for `CN(C)/C=C1/Nc2ccccc2C1=O`: 1.1% (inactive); for `COc1ccc(C23NCCN2C(=O)c2ccccc23)cc1` (stereo unspecified): -0.14% (inactive). In the case of `Cc1cc2c(=O)n(CC(=O)NCC(=O)Nc3ccc(C(C)C)cc3)cnc2s1`, the activation was 0.52% (inactive). As to `COc1cc(NC(=O)COC(=O)c2cc(S(=O)(=O)N3CCOCC3)ccc2F)cc(OC)c1`, the activation was 1.44% (inactive). `COCCCNC(=S)NCCNc1nc2cc(C)c(C)cc2cc1C#N`: the activation is -0.33% (inactive). In the case of `CCN1/C(=C\c2ccc3ccccc3[n+]2CC)Sc2cc(C)ccc21`, the activation is 20.7% (active). Next, `CC(=O)Nc1cccc(NC(=O)CSc2nccn2Cc2ccc(F)cc2)c1`: 3.25% (inactive); `CN(C(=O)COC(=O)c1ccc(Br)o1)c1c(N)n(Cc2ccccc2)c(=O)[nH]c1=O`: -0.45% (inactive); `O=C(CC1SC(=Nc2ccccc2F)N(CCN2CCOCC2)C1=O)Nc1ccc(F)cc1F` (stereo unspecified): -0.11% (inactive). The same measure for `CC1(C)S[C@@H]2[C@H](NC(=O)COc3ccccc3)C(=O)N2C1C(=O)OCc1ccccc1` (stereo partly specified): 1.45% (inactive). Next, `Cc1nc2c(ncn2-c2ccccc2)c(=O)n1NC(=O)CN1CCCC1`: 0.46% (inactive). For `COc1cc(OC)c(N2CC(C(=O)Nc3cc(Cl)ccc3N3CCOCC3)CC2=O)cc1Cl` (stereo unspecified), the activation was 2.59% (inactive). The same measure for `Nc1ccc2nc3c(=O)[nH]c(=S)[nH]c3nc2c1`: 33.2% (active); for `Fc1ccc(COc2ccc(-c3nnco3)cc2)cc1`: 0.56% (inactive); for `CCCc1nc2c(c(=O)c3ccccc3n2C)c(=O)n1C1CCCCCC1`: 86.8% (active). The same measure for `CCOC(=O)c1c(S(=O)(=O)Nc2ccc(CN3CCC(C)CC3)cc2)c(C)n(C)c1C`: 0.65% (inactive); for `CCN(CC)C(CNC(=O)CSc1nnnn1-c1cccc(F)c1)c1ccco1` (stereo unspecified): -0.26% (inactive); for `O=C(N/N=C/c1cc([N+](=O)[O-])ccc1O)/C(=C\c1cccs1)NC(=O)c1ccccc1`: 0.52% (inactive).

Consider `COc1ccc(C(=O)C2CCCN(Cc3cccn3-c3ccccn3)C2)c(C)c1` (stereo unspecified), for which the activation was 8% (inactive). Regarding `NC(=O)c1cc(-c2cccnc2)nc2ccc(Br)cc12`, the activation was -0.49% (inactive). Next, `CC(C)C(=O)Nc1cccc(NC(=S)NC(=O)C(c2ccccc2)c2ccccc2)c1`: 6.96% (inactive); `CCC(C(=O)OCC(=O)Nc1ccc(C(=O)Nc2ccc(OC)cc2)cc1)c1ccccc1` (stereo unspecified): 6.96% (inactive). For the compound `COc1cc(NS(=O)(=O)c2ccc(NC(=S)NC(=O)c3ccccc3)cc2)nc(OC)n1`, the activation was -0.14% (inactive). The same measure for `Cc1nn(C)cc1N1C(=O)c2cccc3c(N)ccc(c23)C1=O`: 66.8% (active). The same measure for `CCOc1ccc(C(=O)Nc2ccc(S(=O)(=O)NCC3CCCO3)cc2)cc1OCC` (stereo unspecified): 1.35% (inactive); for `Fc1cccc(Cl)c1COc1ccc(-c2nnco2)cc1`: 25.1% (active); for `CCOC(=O)N1CCN(CCC(=O)Nc2ccccc2)CC1`: 0.3% (inactive).

With `Cn1c2ccccc2c(=O)c2c(O)cccc21`, the activation was 0.32% (inactive).

On to `COc1ccc(N2C(=O)c3cccc4cccc(c34)C2=O)nn1`, for which the activation is -0.33% (inactive).

Turning to `CCOC(=O)Cc1c(C)nc2c(C#N)c(C)nn2c1C`, the activation was -0.1% (inactive).

These data come from PubChem BioAssay AID2797 (The Scripps Research Institute Molecular Screening Center, 2010).
